# According to PubChem BioAssay (NCATS):
# Several values for one entry are separate records, joined by “and”; a condition that tells them apart may be missing. Identical values can stand only once. Inconclusive results are not listed. Entries that show only a call come without a potency. Activity calls are given as the source filed them. Unless noted, the call rests on the fitted dose curve; in most records, active means well fitted curve in the direction sought with a large enough effect; inconclusive means small, poorly fitted or top-dose-only effect, or another doubt; inactive means no such curve, though single readings can be large; an effect the other way counts as inactive or inconclusive.
# Legend:
# [1] = Primary qHTS for inhibitors of nuclear receptor binding SET domain protein 2 (NSD2) in an isogenic RCH-ACV NSD2 p.E1099K mutant (9B) (AID 1645876); further: nearly all actives have a fitted effect of over 70% in size
# [2] = Primary qHTS for inhibitors of nuclear receptor binding SET domain protein 2 (NSD2) in an RCH-ACV wild type WT cells (2C) (AID 1645877); further: nearly all actives have a fitted effect of over 70% in size
# [3] = NCATS anti-infectives library activity on HEK293 viability as a counter-qHTS vs the C. elegans viability qHTS (AID 1745854);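 further: HEK293 cells exposed to compounds for 24 hr before the viability read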
# Summary of the method: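 Counter-screen for cytotoxicity: HEK293, 24 hr, 37C, compounds up to 41.7 uM final (a dilution series, 1:5). Readout CellTiter-Glo luminescence, 10 min RT. Digitonin control, 83.3 uM final.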
# [4] = molecular target: Rap guanine nucleotide exchange factor 3 (Homo sapiens) (UniProt O95398); assay: Confirmatory qHTS for antagonist of cAMP-regulated guanine nucleotide exchange factor 3 (EPAC1) (AID 1645880); further: nearly all actives have a fitted effect of over 55% in size
# Summary of the method: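 Released BODIPY-GDP fluoresces less than Rap1-bound BODIPY-GDP; the signal is followed at 480/540 nm at 5-min intervals over 30 min, after 5 min at room temperature. Reactions contain 100 nM EPAC1, 250 nM RAP1B-BODIPY-GDP and 50 uM GDP; results are normalized to ATA and DMSO.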
# [5] = molecular target: Rap guanine nucleotide exchange factor 3 (Homo sapiens) (UniProt O95398); assay: Confirmatory qHTS for agonist of cAMP-regulated guanine nucleotide exchange factor 3 (EPAC1) (AID 1645881);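 further: EPAC1 catalysed release of BODIPY-GDP from Rap1B seen as fluorescence loss; nearly all actives have a fitted effect of over 75% in size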
# [6] = molecular target: Rap guanine nucleotide exchange factor 4 (Homo sapiens) (UniProt Q8WZA2); assay: Confirmatory qHTS for agonist of cAMP-regulated guanine nucleotide exchange factor 4 (EPAC2) (AID 1645884);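 further: nucleotide exchange releases bodipy-GDP from Rap1 and this lowers its fluorescence; nearly all actives have a fitted effect of over 65% in size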
# [7] = molecular target: Rap guanine nucleotide exchange factor 4 (Homo sapiens) (UniProt Q8WZA2); assay: Confirmatory qHTS for antagonist of cAMP-regulated guanine nucleotide exchange factor 4 (EPAC2) (AID 1645885); further: potency means the concentration at half of the fitted maximal effect; nearly all actives have a fitted effect of over 25% in size
# [8] = NCATS anti-infectives library activity on the primary C. elegans qHTS viability assay (AID 1745855; calls by dose curve); settings: C. elegans worm area imaging, day 7; at 41.8 µM (top of the series)
# Summary of the method: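 GFP read-out by 488 nm laser cytometry at day 0, 3 and 7, gated on object perimeter, area and peak intensity, scored viability of PE254-GFP-FLuc worms exposed to compound in S medium with bacterial capsules at 21 °C.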
# Rap guanine nucleotide exchange factor 4 (Homo sapiens), sequence (Q8WZA2 whole entry, looked up): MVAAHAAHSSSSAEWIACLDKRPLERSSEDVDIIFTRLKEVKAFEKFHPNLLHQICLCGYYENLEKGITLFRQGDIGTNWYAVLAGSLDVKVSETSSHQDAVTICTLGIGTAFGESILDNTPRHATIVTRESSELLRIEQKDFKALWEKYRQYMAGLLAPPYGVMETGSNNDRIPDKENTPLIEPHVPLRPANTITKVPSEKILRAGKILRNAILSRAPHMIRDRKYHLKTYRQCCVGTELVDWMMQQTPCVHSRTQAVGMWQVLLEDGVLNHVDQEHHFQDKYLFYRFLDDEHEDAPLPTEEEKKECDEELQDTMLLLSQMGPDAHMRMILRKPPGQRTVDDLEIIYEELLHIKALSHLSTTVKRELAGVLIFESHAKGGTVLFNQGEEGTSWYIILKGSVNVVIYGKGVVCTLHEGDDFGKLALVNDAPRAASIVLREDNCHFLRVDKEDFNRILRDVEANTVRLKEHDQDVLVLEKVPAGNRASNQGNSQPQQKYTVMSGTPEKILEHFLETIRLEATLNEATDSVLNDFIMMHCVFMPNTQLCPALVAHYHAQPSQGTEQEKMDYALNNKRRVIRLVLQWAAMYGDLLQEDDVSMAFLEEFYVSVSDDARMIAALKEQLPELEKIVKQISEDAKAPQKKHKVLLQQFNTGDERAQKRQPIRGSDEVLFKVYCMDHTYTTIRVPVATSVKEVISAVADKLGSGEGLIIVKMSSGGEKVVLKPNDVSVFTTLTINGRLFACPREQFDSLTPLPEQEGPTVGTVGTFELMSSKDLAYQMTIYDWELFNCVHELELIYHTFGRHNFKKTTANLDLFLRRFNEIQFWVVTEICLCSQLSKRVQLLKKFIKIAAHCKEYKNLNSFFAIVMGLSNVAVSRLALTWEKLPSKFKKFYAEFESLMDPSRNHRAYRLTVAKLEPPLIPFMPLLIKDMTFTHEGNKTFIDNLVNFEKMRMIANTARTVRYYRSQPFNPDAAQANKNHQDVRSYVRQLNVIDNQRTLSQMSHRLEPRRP
# Rap guanine nucleotide exchange factor 3 (Homo sapiens), sequence (O95398 whole entry, looked up): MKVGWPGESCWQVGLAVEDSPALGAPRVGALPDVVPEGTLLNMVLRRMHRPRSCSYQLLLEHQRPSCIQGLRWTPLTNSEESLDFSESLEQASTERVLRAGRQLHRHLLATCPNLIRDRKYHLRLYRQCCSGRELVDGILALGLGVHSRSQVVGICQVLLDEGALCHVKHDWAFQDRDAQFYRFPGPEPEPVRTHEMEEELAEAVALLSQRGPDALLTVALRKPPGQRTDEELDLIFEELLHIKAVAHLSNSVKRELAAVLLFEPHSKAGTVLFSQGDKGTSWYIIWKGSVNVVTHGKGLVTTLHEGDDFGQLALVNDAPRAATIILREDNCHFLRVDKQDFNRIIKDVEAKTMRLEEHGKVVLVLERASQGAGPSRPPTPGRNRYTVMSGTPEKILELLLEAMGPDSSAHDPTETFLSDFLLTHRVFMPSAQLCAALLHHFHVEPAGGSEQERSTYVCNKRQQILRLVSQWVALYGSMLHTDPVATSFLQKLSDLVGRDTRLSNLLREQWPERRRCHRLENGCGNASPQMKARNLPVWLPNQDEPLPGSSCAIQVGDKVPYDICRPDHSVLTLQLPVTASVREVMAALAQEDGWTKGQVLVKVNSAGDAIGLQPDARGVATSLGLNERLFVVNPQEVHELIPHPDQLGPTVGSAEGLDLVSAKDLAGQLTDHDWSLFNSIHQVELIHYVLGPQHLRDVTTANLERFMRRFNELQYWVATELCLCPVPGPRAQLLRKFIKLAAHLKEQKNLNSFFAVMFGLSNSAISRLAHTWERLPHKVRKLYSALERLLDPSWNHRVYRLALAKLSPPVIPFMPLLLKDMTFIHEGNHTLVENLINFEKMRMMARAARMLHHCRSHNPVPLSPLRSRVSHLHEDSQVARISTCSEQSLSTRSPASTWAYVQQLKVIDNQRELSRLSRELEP
smiles,measurement,setting,value
COc1nccnc1NS(=O)(=O)c1ccc(N)cc1,Potency,[1],inactive
same,Potency,[2],inactive
CN[C@@H]1[C@H](O)[C@H](NC)[C@H]2O[C@@]3(O)C(=O)C[C@@H](C)O[C@H]3O[C@@H]2[C@H]1O,Potency,[1],inactive
same,Potency,[2],inactive
Cc1cc(O)cc(C)c1Cl,Potency,[1],inactive
same,Potency,[2],inactive
same,outcome,[3],inactive
Cc1[nH]c(C)c(Cl)c(=O)c1Cl,Potency,[1],inactive
same,Potency,[2],inactive
CCCCOC(=O)c1ccc(N)cc1,Potency,[2],inactive
CCCNC(C)C(=O)Nc1c(C)csc1C(=O)OC (stereo not drawn),Potency,[1],inactive
same,Potency,[2],inactive
CC[C@H](C)[C@H](N)C(=O)O,Potency,[1],inactive
same,Potency,[2],inactive
NS(=O)(=O)c1cc(-c2nn[nH]n2)c(NCc2cccs2)cc1Cl,Potency,[1],inactive
same,Potency,[2],inactive
CCN[C@H]1CN(CCCOC)S(=O)(=O)c2sc(S(N)(=O)=O)cc21,Potency,[1],inactive
same,Potency,[2],inactive
same,outcome,[3],inactive
Cc1cccc(C(=O)O)c1O,Potency,[1],inactive
same,Potency,[2],inactive
CC1(C)[C@@H](OC(=O)CCC(=O)O)CC[C@]2(C)[C@H]3C(=O)C=C4[C@@H]5C[C@@](C)(C(=O)O)CC[C@]5(C)CC[C@@]4(C)[C@]3(C)CC[C@@H]12,Potency,[1],inactive
same,Potency,[2],inactive
same,outcome,[4],inactive
same,outcome,[5],inactive
same,outcome,[6],inactive
same,Potency,[7],4.21 µM (active) and 4.13 µM (active)
CC(=O)OC[C@H]1O[C@@](COC(C)=O)(O[C@H]2O[C@H](COC(C)=O)[C@@H](OC(C)=O)[C@H](OC(C)=O)[C@H]2OC(C)=O)[C@@H](OC(C)=O)[C@@H]1OC(C)=O,Potency,[1],inactive
same,Potency,[2],inactive
CCOC(=O)[C@H](CCc1ccccc1)N[C@@H](C)C(=O)N1Cc2cc(OC)c(OC)cc2C[C@H]1C(=O)O,Potency,[1],inactive
same,Potency,[2],inactive
same,outcome,[3],inactive
same,outcome,[8],inactive
